Only some compounds are listed: those with a hit (about 4.6% of all), similar ones and a draw of the others.
D1 PAM = potentiators of human D1 dopamine receptor. potentiation, % at 10 µM. hit rate 0.036% among 360,000. HEK293 TREx D1 cells, calcium flux, dopamine EC20 potentiation. AID 504651; in the data active means potentiation above about 30%; further: 0% is about no effect
Target sequence (P21728 whole entry, looked up): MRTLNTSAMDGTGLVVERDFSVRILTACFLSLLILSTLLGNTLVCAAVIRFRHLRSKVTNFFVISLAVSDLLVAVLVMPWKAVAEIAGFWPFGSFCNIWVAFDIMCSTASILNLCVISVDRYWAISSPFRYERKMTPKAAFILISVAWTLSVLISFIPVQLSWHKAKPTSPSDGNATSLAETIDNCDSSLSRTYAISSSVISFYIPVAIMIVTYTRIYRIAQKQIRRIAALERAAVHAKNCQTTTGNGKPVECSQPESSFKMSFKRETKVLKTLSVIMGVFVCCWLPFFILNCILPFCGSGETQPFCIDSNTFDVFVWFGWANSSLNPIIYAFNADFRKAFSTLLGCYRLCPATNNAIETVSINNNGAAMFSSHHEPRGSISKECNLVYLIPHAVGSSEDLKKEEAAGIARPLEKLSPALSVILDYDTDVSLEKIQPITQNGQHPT
D1 antagonist = antagonists of human D1 dopamine receptor; P21728; HEK293 TREx D1 cells, calcium flux, dopamine EC80; hits give low values; activity change, negative = inhibition, % at 10 µM; hit rate 3.2% among 360,000; AID 504652; in the data active means activity change below about -30%; further: on the % scale 0 is the no-effect control and ±100 the full control effect
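Cells carrying a force-coupled, tetracycline-inducible human D1 receptor report calcium flux. Each well gets a 10 s baseline, compound with 180 s monitoring, then an EC80 dopamine stimulus with a second 180 s kinetic read.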
D1 agonist = human D1 receptor agonism | P21728 | HEK293 T-REx D1 cells, calcium flux, agonist mode | activation, % at 2 µM | hit rate 1% among 360,000 | AID 504660; further: 0% is about no effect
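Tetracycline-induced HEK293 TREx D1 cells, force-coupled to calcium signalling, were dye-loaded with a no-wash calcium kit. Compound was pin-added after a 10 s baseline. Fluorescence was read kinetically at 1 cycle/s for 180 s, with calcium rises flagged as agonism.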
TRHR enhancer = allosterically enhances the human TRH receptor; hit rate 0.66% among 360,000; TRHR cells, fluo-8 calcium fluorescence, EC20 TRH enhancement; enhancement, % at 2 µM; in the data active means enhancement above about 30%; further: 0% is about no effect
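TRHR-expressing cells loaded with fluo-8 calcium dye were read kinetically (ex 480/em 530) during compound addition, then stimulated with an EC20 of TRH (10 nM final). Enhancement of the Gq-mediated intracellular calcium response was scored.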
TRHR agonist = TRH receptor (human) agonism; activation, % at 2 µM; P34981; TRHR cells, calcium flux fluo-8, FDSS agonist mode; hit rate 0.18% among 360,000; further: 0% is about no effect
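Agonist-mode FDSS calcium read (Ex 480/Em 530, 1 s cycles) in 1536-well TRHR cells with fluo-8 dye, after 10-cycle baseline and 23 nL compound addition; TRH at EC20 (10 nM final) added afterwards for the enhancer phase.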
* = called active by the depositor; . = not tested or not shown. Unless noted, no stated cut-off is given here; in the data, active means activation above about 30%; inactive means the rest.

SMILES	D1 PAM	D1 antagonist	D1 agonist	TRHR enhancer	TRHR agonist
CCc1nc(C)c(C#N)c2cc(OC)c(OC)cc12	-6	-34*	0	6	-1
CCOc1ccc(NC(=S)NC(=O)c2c(Cl)c(C)nn2C)c([N+](=O)[O-])c1	0	-7	0	-4	0
COc1cccc(CNC(=O)c2ccc(C)c(S(=O)(=O)N3CCOCC3)c2)c1	1	-1	3	-6	0
O=C(CCCCn1c(=O)[nH]c2ccsc2c1=O)N1CCN(c2cccc(Cl)c2)CC1	-1	-36*	4	1	0
Cc1ccc(-c2nc(-c3cccs3)c(-c3cccs3)[nH]2)cc1	-3	-33*	4	-6	-1
COc1ccc(Nc2cc(C(=O)NCCCN3CCOCC3)c3ccccc3n2)c(OC)c1	1	0	0	-3	2
C#CCOCCOCCOCCNc1nc(N2CCN(C(=O)CCCCCCCCCCNC(=O)Cn3cc(CCCCCN)nn3)CC2)nc(N2CCN(C(=O)CCCCCCCCCCNC(=O)[C@H](CO)n3cc(CCCCCN)nn3)CC2)n1	14	66	85*	-2	13
COc1ccccc1C(=O)Nc1ccc(C(=O)OCc2cc(=O)n3c4c(sc3n2)CCCC4)cc1	4	0	-1	-3	1
O=C(/C=C/c1ccc(N2CCC(c3ccccc3)=N2)cc1)c1ccccc1	-12	-28	138*	-3	57*
C/C(CCC(C)C)=N\NC(=S)Nc1cc(S(=O)(=O)N2CCOCC2)ccc1N1CCOCC1	-7	5	5	-2	0
O=C(/C=C/c1ccc(Cl)cc1)NC1CC2CCC1C2 (stereo not given)	-6	.	1	-5	0
Cc1ccc(NC(=O)CC(NC(=O)c2ccccc2Cl)c2ccccc2)nc1 (stereo not given)	.	-30*	7	-3	0
CC(C)CC(=O)NCc1nc2cccnc2n1Cc1ccccc1	-6	10	0	14	0
O=C(Nc1cc(-c2ccccc2F)nn1-c1ccccc1)c1ccccc1Br	-2	3	5	5	1
CC(=O)c1ccc(NC(=O)C(C)OC(=O)c2cccc(-n3cnnn3)c2)cc1 (stereo not given)	-4	-10	0	-8	0
CCOc1ccc(NS(=O)(=O)c2ccc(C(=O)NCc3ccccn3)cc2)cc1	-19	8	33*	-2	5
COc1ccccc1NC(=S)N1CCNC(=O)C1CC(=O)Nc1cccc(C)c1 (stereo not given)	-6	6	1	-4	-1
O=c1c2ccccc2nc(-c2ccco2)n1CCc1ccc(O)cc1	-7	-41*	3	-4	0
Cc1cc(C)c([N+](=O)[O-])cc1NC(=O)CCSc1ccccc1Cl	1	-35*	5	-1	0
CCCOC(=O)CCCN1C(=O)/C(=C2\SC(=S)N(CCCC(=O)OCCC)C2=O)SC1=S	2	-16	9	-2	1
O=C(O)CC1S/C(=N/N=C/C2CC=CCC2)NC1=O (stereo not given)	-6	-35*	2	6	1
Cc1ccc(NC(=O)CN2C(=O)c3ccccc3C2=O)cc1	-5	-2	1	40*	0
CN(c1ccccc1)c1ccc(/C=C/[N+](=O)[O-])cc1	-14	-52*	140*	3	-2
O=C(CCc1nnc2n(Cc3ccc(F)cc3)c(=O)c3ccccc3n12)NCCN1CCOCC1	-18	6	4	-8	0
CC(C)C[C@H](NC(=O)OC(C)(C)C)c1nnc(SCc2cccc(F)c2)o1	6	-13	31*	4	0
SMILES	D1 PAM	D1 antagonist	D1 agonist	TRHR enhancer	TRHR agonist
CSc1cccc(NC(=O)c2nnn(CC(=O)Nc3cc(C)cc(C)c3)c2N)c1	-3	-2	6	-1	2
CCC1CCCCN1CC(C)(C)NS(=O)(=O)c1ccccc1 (stereo not given)	5	-44*	2	0	0
CC(C)C(=O)NC(=S)Nc1ccccc1N1CCN(C(=O)c2ccc(Cl)cc2)CC1	-5	2	5	-2	1
O=C1c2ccccc2C(=O)N1CCCCSc1nnnn1-c1ccccc1	0	-30*	71*	14	0
CCCCNC(=O)C1CC(c2cccc(F)c2)=NO1 (stereo not given)	8	-45*	5	4	0
N#CC(C#N)=C1C=CC=CN1/C(=C\c1ccco1)C(=O)c1ccc(Br)cc1	-11	-48*	5	3	0
COC(=O)c1scc(-c2ccc(C)cc2)c1S(=O)(=O)Nc1ccc(OC(F)(F)F)cc1	-8	-31*	2	0	1
N=c1nc(N2CCCCC2)cc(N)n1O	1	13	2	13	-1
c1ccc(Cc2nnc3sc(-c4cccnc4)nn23)cc1	7	-7	5	9	0
Cc1cc(CNC(=O)CC2C(=O)NCCN2CC(C)(C)C)nn1C (stereo not given)	8	-39*	-1	6	0
CCOc1cc(CNCCc2ccccc2)ccc1OCC(=O)NC(C)(C)C	-3	-4	122*	-3	-1
COc1ccc(C(=O)c2sc3nc(-c4ccc(C)cc4)cc(C(F)(F)F)c3c2N)cc1	-5	-4	90*	-5	7
Cc1ccn2c(Nc3c(C)cccc3C)c(-c3ccsc3)nc2c1	3	5	0	-6	0
CC(NC(=O)c1ccc(Cl)cc1Cl)C(c1ccccc1)N1CCOCC1 (stereo not given)	0	-3	1	-2	-2
C[C@@H](CSc1ccccc1)CN1CC[C@H](O)CCC1=O	1	-31*	-1	-4	0
NC(=O)C1CCN(C(=O)Cc2ccsc2)CC1	-17	18	5	-5	3
CN(C)S(=O)(=O)N1C(=O)c2ccccc2C1=O	1	10	4	5	-1
CC(=O)Nc1ccc(S(=O)(=O)Nc2cccn(Cc3ccc(C)cc3)c2=O)cc1	2	-24	5	33*	1
Cc1ccc(S(=O)(=O)N2CCN(C(=O)COC(=O)/C=C/c3ccccc3)CC2)c(C)c1	-1	-6	8	6	1
N#CCC(=O)Nc1ccc(C(=O)NCC(c2ccco2)N2CCCCC2)cc1 (stereo not given)	1	2	4	38*	1
Cc1cc(C)n(-c2ccc(C(=O)Nc3cccc(S(=O)(=O)N(C)C)c3)cc2)n1	-6	-15	6	1	0
O=C(Cn1ncc2c(Cl)cccc21)NCc1cccc(Br)c1	-5	-30*	9	-4	-1
O=C(Nc1cccc(C(=O)N2CCN(c3cccc(Cl)c3)CC2)c1)c1ccccc1	-2	-8	6	7	-1
